Results on twelve compounds are retold here after PubChem BioAssay (NCI).

SMILES strings stand for the structures. This is part of a sample that, as a whole, favours compounds with a hit. Of some 79,000 tested, about 15% had one in any assay. Unmarked numbers belong to inactive results. Calls of active or inactive are those of the source. No stated cut-off is given here; in the data, active means growth inhibition above about 70%; inactive means the rest.

Test [1] in a line: NCI Yeast Anticancer Drug Screen. Data for the rad50 strain (AID 155).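 Further: 0% = growth of vehicle-only cultures of the same strain.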 Conditions: S. cerevisiae rad50 strain growth inhibition, hits give high values. Summed up: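 Readout: growth inhibition relative to vehicle-treated cultures. Compound exposure was carried out in a genetically defined yeast strain deficient in DNA damage repair.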
Test [2] in a line: NCI Yeast Anticancer Drug Screen. Data for the mec2-1 strain (AID 157). To be noted: S. cerevisiae mec2-1 strain, hits give high values. Summed up:
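Test agents were screened against the mec2-1 yeast strain, with defined DNA repair or cell cycle alteration. Growth was scored as inhibition against vehicle-only controls.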

The nature of test [3]: NCI Yeast Anticancer Drug Screen. Data for the cln2 rad14 strain (AID 165).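 Further: 0% = growth equal to vehicle treated cultures.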 Conditions: S. cerevisiae cln2 rad14 strain, hits give high values. Summed up:
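Growth of compound-exposed yeast (cln2 rad14 genotype) measured and expressed as inhibition relative to vehicle.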

Test [4] is described as follows: NCI Yeast Anticancer Drug Screen. Data for the bub3 strain (AID 167). To be noted: S. cerevisiae bub3 mutant strain, hits give high values. Summed up: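 Readout: yeast growth inhibition, expressed relative to vehicle-only wells. The test organism is a mutant strain from a panel with lesions in DNA repair or checkpoint genes.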
The nature of test [5]: NCI Yeast Anticancer Drug Screen. Data for the mlh1 rad18 strain (AID 175). Conditions: S. cerevisiae mlh1 rad18 strain growth inhibition, hits give high values. Summed up: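 In this whole-cell yeast screen, a strain with altered DNA damage repair is challenged with compound, and its growth is measured against matched vehicle-treated controls.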
The nature of test [6]: NCI Yeast Anticancer Drug Screen. Data for the sgs1 mgt1 strain (AID 161).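 Further: 0% = growth of cultures given vehicle only.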 Conditions: S. cerevisiae sgs1 mgt1 strain, hits give high values. Summed up: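 Genetically altered yeast, compound exposure, growth inhibition relative to vehicle.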
Setting [7] is: at 5.0 µM (retest, dose inferred, filed as 0.5).
Setting [8] is: at 50.0 µM (retest, dose inferred, filed as 5.0).

For `COc1ccc(CN2CCCN(Cc3ccc(OC)cc3OC)C2c2ccc(N(CCCl)CCCl)cc2)c(OC)c1`, the growth inhibition in test [1] (setting [7]) was 2%; in test [1] (setting [8]), 49%; in test [1] (at 50.0 µM), 71% (active); in test [2] (setting [7]) it was -9%; in test [2] (setting [8]) it was 8%; in test [2] (at 50.0 µM), 22.8%. Further, the growth inhibition was -8% in test [3] (setting [7]); 43% in test [3] (setting [8]); 30.3% in test [3] (at 50.0 µM); -8% in test [4] (setting [7]); -3% in test [4] (setting [8]); 5.25% in test [4] (at 50.0 µM). The growth inhibition in test [5] (setting [7]) is 55%; in test [5] (setting [8]), 95% (active); in test [5] (at 50.0 µM) it was 53.9%.

`CC/C(=C\c1ccc(Cl)c(Cl)c1)[N+](=O)[O-]`: the growth inhibition is 97% (active) in test [1] (setting [7]); 99% (active) in test [1] (setting [8]); 52% in test [2] (setting [7]); 100% (active) in test [2] (setting [8]); 99% (active) in test [6] (setting [7]); 100% (active) in test [6] (setting [8]). For the same compound, the growth inhibition is 13% in test [3] (setting [7]); 99% (active) in test [3] (setting [8]); 60% in test [4] (setting [7]); 99% (active) in test [4] (setting [8]); 14% in test [5] (setting [7]); 99% (active) in test [5] (setting [8]).

In the case of `O=C1C=C(N2CC2)C(=O)C=C1N1CC1`, the growth inhibition was 91% (active) in test [1] (setting [7]); 98% (active) in test [1] (setting [8]); 90% (active) in test [2] (setting [7]); 99% (active) in test [2] (setting [8]); 27% in test [6] (setting [7]); 41% in test [6] (setting [8]). Besides, the growth inhibition is 88% (active) in test [6] (at 50.0 µM); 24% in test [3] (setting [7]); 25% in test [3] (setting [8]); 89.2% (active) in test [3] (at 50.0 µM); 20% in test [4] (setting [7]); 55% in test [4] (setting [8]). For the same compound, the growth inhibition is 87.7% (active) in test [4] (at 50.0 µM), 94% (active) in test [5] (setting [7]) and 97% (active) in test [5] (setting [8]).

On to `COc1cc(/C=C/[N+](=O)[O-])cc(OC)c1OC`, for which the growth inhibition in test [1] (setting [7]) was 34%; in test [1] (setting [8]), 99% (active); in test [2] (setting [7]) it was 22%; in test [2] (setting [8]) it was 99% (active); in test [6] (setting [7]) it was 48%; in test [6] (setting [8]), 100% (active). For the same compound, the growth inhibition in test [3] (setting [7]) is 13%; in test [3] (setting [8]) it was 99% (active); in test [4] (setting [7]), 19%; in test [4] (setting [8]), 100% (active); in test [5] (setting [7]) it was -8%; in test [5] (setting [8]) it was 99% (active).

Consider `Clc1ccc2c(c1)C(c1ccccc1Cl)=NCC(SCCN1CCOCC1)=N2`, for which the growth inhibition was 56% in test [1] (setting [7]); 94% (active) in test [1] (setting [8]); 96.8% (active) in test [1] (at 50.0 µM); 29% in test [2] (setting [7]); 92% (active) in test [2] (setting [8]); 93.6% (active) in test [2] (at 50.0 µM). Further, the growth inhibition in test [3] (setting [7]) was 45%; in test [3] (setting [8]), 81% (active); in test [3] (at 50.0 µM), 82% (active); in test [4] (setting [7]), 48%; in test [4] (setting [8]), 93% (active); in test [4] (at 50.0 µM) it was 95.6% (active). Moreover, the growth inhibition was 52% in test [5] (setting [7]), 95% (active) in test [5] (setting [8]) and 91.5% (active) in test [5] (at 50.0 µM).

Take `NC(=O)/C=C/c1ccc([As]=O)cc1` (configuration not stated): the growth inhibition is 1% in test [1] (setting [7]); 25% in test [1] (setting [8]); 97.8% (active) in test [1] (at 50.0 µM); 1% in test [2] (setting [7]); 22% in test [2] (setting [8]); 98.7% (active) in test [2] (at 50.0 µM). Moreover, the growth inhibition was 9% in test [3] (setting [7]); 3% in test [3] (setting [8]); 96.5% (active) in test [3] (at 50.0 µM); 4% in test [4] (setting [7]); 37% in test [4] (setting [8]); 98.7% (active) in test [4] (at 50.0 µM). Moreover, the values for the growth inhibition in test [5] (setting [7]), in test [5] (setting [8]) and in test [5] (at 50.0 µM) were 5%, 39% and 99% (active), respectively.

For `O=[N+]([O-])c1cccc([N+](=O)[O-])c1Cl`, the growth inhibition is 58% in test [1] (setting [7]); 96% (active) in test [1] (setting [8]); 22% in test [2] (setting [7]); 96% (active) in test [2] (setting [8]); 13% in test [6] (setting [7]); 88% (active) in test [6] (setting [8]). The growth inhibition was 8% in test [3] (setting [7]); 12% in test [3] (setting [8]); -12% in test [4] (setting [7]); 33% in test [4] (setting [8]); 7% in test [5] (setting [7]); 46% in test [5] (setting [8]).

Take `CCC(=O)O.[Ag]`: the growth inhibition in test [1] (setting [7]) is 98% (active); in test [1] (setting [8]) it was 98% (active); in test [1] (at 50.0 µM), 91.2% (active); in test [6] (setting [7]), 99% (active); in test [6] (setting [8]), 98% (active); in test [6] (at 50.0 µM), 91.6% (active). Also, the growth inhibition in test [3] (setting [7]) was 98% (active); in test [3] (setting [8]) it was 97% (active); in test [3] (at 50.0 µM) it was 90.3% (active); in test [4] (setting [7]), 99% (active); in test [4] (setting [8]), 97% (active); in test [4] (at 50.0 µM), 91% (active). For the same compound, the growth inhibition in test [5] (setting [7]) is 99% (active); in test [5] (setting [8]) it was 97% (active); in test [5] (at 50.0 µM), 90.3% (active).

As to `CC(C)(C)[Si](OC(=O)N(CCCl)CCCl)(c1ccccc1)c1ccccc1`, the growth inhibition in test [1] (setting [7]) was 22%; in test [1] (setting [8]), 82% (active); in test [1] (at 50.0 µM), 67.2%; in test [6] (setting [7]), 13%; in test [6] (setting [8]), 82% (active); in test [6] (at 50.0 µM) it was 79.5% (active). The growth inhibition in test [3] (setting [7]) is 19%; in test [3] (setting [8]), 83% (active); in test [3] (at 50.0 µM), 68.4%; in test [4] (setting [7]), -2%; in test [4] (setting [8]) it was 93% (active); in test [4] (at 50.0 µM), 68.6%. For the same compound, the values for the growth inhibition in test [5] (setting [7]), in test [5] (setting [8]) and in test [5] (at 50.0 µM) were 15%, 85% (active) and 90.3% (active), respectively.

As to `O=C(CF)CCl`, the growth inhibition was 89% (active) in test [1] (setting [7]); 98% (active) in test [1] (setting [8]); 25% in test [2] (setting [7]); 99% (active) in test [2] (setting [8]); 88% (active) in test [6] (setting [7]); 65% in test [6] (setting [8]). In addition, the growth inhibition in test [3] (setting [7]) was 79% (active); in test [3] (setting [8]) it was 99% (active); in test [4] (setting [7]), 32%; in test [4] (setting [8]), 99% (active); in test [5] (setting [7]), 69%; in test [5] (setting [8]), 98% (active).

As for `CCC(CC)COC(=O)CI`, the growth inhibition in test [1] (setting [7]) is 33%; in test [1] (setting [8]) it was 97% (active); in test [2] (setting [7]), 19%; in test [2] (setting [8]), 79% (active); in test [6] (setting [7]), 28%; in test [6] (setting [8]), 99% (active). Further, the growth inhibition in test [3] (setting [7]) was 15%; in test [3] (setting [8]), 40%; in test [4] (setting [7]), 50%; in test [4] (setting [8]), 86% (active); in test [5] (setting [7]) it was -20%; in test [5] (setting [8]), 87% (active).

As to `C1CC[N-]CC1.C1CC[N-]CC1.N#C[S-].N#C[S-].[Cd]`, the growth inhibition in test [1] (setting [7]) is 33%; in test [1] (setting [8]) it was 86% (active); in test [2] (setting [7]) it was 18%; in test [2] (setting [8]), 69%; in test [6] (setting [7]), 15%; in test [6] (setting [8]) it was 81% (active). In addition, the growth inhibition in test [3] (setting [7]) is 11%; in test [3] (setting [8]), 57%; in test [4] (setting [7]), 10%; in test [4] (setting [8]), 73% (active); in test [5] (setting [7]), -4%; in test [5] (setting [8]) it was 66%.
